Assay [1] in a line: inhibitors of TNFa-induced NFkB p65 translocation, primary screen, imaging, HUVEC, MLSMR starter and 10KST1 sets (AID 438;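 active = inhibition above 20% together with a positive visual image hit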;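 also: compound added about 3h40 before a 20 min TNFalpha stimulation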;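 as to inhibition: signal is the nuclear over cytoplasmic p65 intensity ratio per well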). The following applies: HUVEC TNFa-induced p65 nuclear translocation; cell count: measured here: nuclei count (cytotoxicity indicator), at 2.08 µM; inhibition: at 2 µM, stronger effect = higher value, 0% TNFa-plus-vehicle, 100% no-TNFa wells.
The nature of assay [2]: inhibitors of mutant huntingtin aggregation, primary screen, imaging, exon1htt(103Q)mCFP cells, high-content imaging (AID 483;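 active = visual image review flags a hit and inhibition of aggregation exceeds 20%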;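 also: compound exposure lasted 3 days before fixation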;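 as to nuclei count: percent of the per-plate median nuclei count of sample wells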). The following applies: exon1htt(103Q)mCFP cell line, aggregate imaging, at 2 µM; inhibition of aggregation: stronger effect = higher value; nuclei count: measured here: cell count, toxicity.
Assay [3] is described as follows: inhibitors of E-selectin induction by TNFa, primary screen, imaging, HUVEC, immunofluorescence, MLSMR starter and 10KST1 sets (AID 487;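 active = visually confirmed hit in the image check and inhibition above 20%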;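 as to inhibition: signal is fraction of cell area covered by stained E-selectin grains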;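 as to nuclei count: 100% = median nuclei count of all wells on the same plate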). The following applies: HUVEC TNFalpha-induced E-selectin immunofluorescence imaging, at 2 µM; inhibition: stronger effect = higher value; nuclei count: measured here: cell number, toxicity.
For assay [4], the target named is Voltage-gated potassium channel subunit beta-2 (Rattus norvegicus) (UniProt P62483). As to the kind of experiment: KvBeta enzyme negative modulators, primary screen, biochemical, NADPH fluorescence (AID 622).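 Also: slope of raw intensity against log time taken from 70 to 1610 s.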 The following applies: recombinant KvBeta, 4-cyanobenzaldehyde reduction, at 10 µM, stronger effect = higher value.
For assay [5] the target is unchanged. As to the kind of experiment: KvBeta positive modulators, primary screen, biochemical, NADPH fluorescence (AID 623;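 active = NADPH fluorescence slope more negative than the mean of all samples by about 3 SD, 99.7% confidence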;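 also: fluorescence intensity change per second fitted from 20 to 320 s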). The following applies: Recombinant KvBeta, NADPH fluorescence decrease slope, 10 min; at 10 µM; stronger effect = lower value.
For assay [6], the target named is Alpha-2C adrenergic receptor (Homo sapiens) (UniProt P18825). As to the kind of experiment: modulators of alpha2C/GIRK thallium flux, primary screen, cell-based, HEK293 alpha2C/GIRK1/2 (AID 624;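 active = fluorescence slope after compound addition differing from the mean of all screened samples at 99.7% confidence, in either direction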;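 also: slope of fluorescence ratio to pre-addition baseline per second over 15 to 24 s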). Conditions: thallium flux BTC fluorescence, at 10 µM, actives lie on both sides.
A short description of assay [7]: inhibitors of Sendai virus-induced IRF3 signaling, primary screen, TLR/RLR signaling modifier project, cell-based, Sendai virus stimulus, luciferase, 10K MLSCN set (AID 602276;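 active = inhibition at or above 50% at 10 µM; inactive = inhibition below 50%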;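 also: firefly luciferase from ISG56 promoter only with Renilla not read in this screen; 0% = Sendai virus plus DMSO and 100% = medium plus DMSO without virus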). Conditions: HEK293 RL24 IRF3 luciferase reporter, at 10 µM, stronger effect = higher value. In general terms: In a reporter assay the amount or activity of a reporter protein is the signal.
Assay [8] is described as follows: inhibitors of poly I:C-induced TLR3 signaling, primary screen, cell-based, poly I:C stimulus, luciferase, 10K MLSCN set (AID 602277;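 active = inhibition of the reporter signal at or above 50%; inactive = inhibition below 50%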). The following applies: HEK293-TLR3 RL24 IRF3 luciferase reporter, at 10 µM, stronger effect = higher value.

Calls of active or inactive are those of the source.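 The calls were made as follows, unless noted: active = fluorescence slope higher than the sample average by over 3 SD (cut at about -0.22 in these data, passing the limit was not always enough); inactive = the rest.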

Sequence of Voltage-gated potassium channel subunit beta-2 (Rattus norvegicus) (P62483 whole entry, looked up): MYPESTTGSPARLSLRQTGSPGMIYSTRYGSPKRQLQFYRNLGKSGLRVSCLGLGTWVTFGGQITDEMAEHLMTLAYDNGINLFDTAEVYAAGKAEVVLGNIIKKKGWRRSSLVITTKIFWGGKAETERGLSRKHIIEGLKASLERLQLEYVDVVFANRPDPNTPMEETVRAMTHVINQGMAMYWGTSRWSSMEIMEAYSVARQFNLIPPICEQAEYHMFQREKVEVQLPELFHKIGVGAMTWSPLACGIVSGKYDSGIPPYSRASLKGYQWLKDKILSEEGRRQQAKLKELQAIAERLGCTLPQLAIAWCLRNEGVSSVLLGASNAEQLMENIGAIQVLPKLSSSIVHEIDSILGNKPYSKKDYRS
Sequence of Alpha-2C adrenergic receptor (Homo sapiens) (P18825 whole entry, looked up): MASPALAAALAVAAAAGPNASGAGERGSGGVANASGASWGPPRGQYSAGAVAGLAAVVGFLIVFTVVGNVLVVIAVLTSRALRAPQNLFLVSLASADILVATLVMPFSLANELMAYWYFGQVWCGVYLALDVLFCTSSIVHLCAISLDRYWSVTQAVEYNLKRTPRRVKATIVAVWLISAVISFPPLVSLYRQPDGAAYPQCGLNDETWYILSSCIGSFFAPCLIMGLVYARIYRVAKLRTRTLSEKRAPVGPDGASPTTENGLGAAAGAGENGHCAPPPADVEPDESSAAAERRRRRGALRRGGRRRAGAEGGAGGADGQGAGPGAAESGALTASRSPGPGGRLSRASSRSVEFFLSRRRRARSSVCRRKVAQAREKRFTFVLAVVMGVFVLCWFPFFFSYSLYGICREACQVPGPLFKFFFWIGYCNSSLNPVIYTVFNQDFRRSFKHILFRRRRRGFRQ

Regarding `O=C1C2CC=CCC2C(=O)N1c1ccc(Cc2ccncc2)cc1` (stereo not drawn), the cell count in assay [1] came to 591. Further, the inhibition – broadly, the change of the read-out against control, counted positive when it falls – in assay [1] is -2.9% (inactive); in assay [3], 29.1% (inactive); in assay [7], -2.68% (inactive); in assay [8] it was -12.7% (inactive). In assay [2], the inhibition of aggregation is -8.1% (inactive). The results for the nuclei count in assay [2] and in assay [3] were 107% and 95.7%, respectively. The fluorescence slope in assay [4] is -0.43 (inactive). For the same compound, the NADPH fluorescence slope in assay [5] was 5.4e-05 (inactive). Besides, the slope in assay [6] was 0.00567 (inactive).

Take `Cc1cccc(N2C(=O)CC(N3CCN(C(=O)c4ccccc4)CC3)C2=O)c1` (stereo not drawn): in assay [1], the cell count is 408. Moreover, the inhibition in assay [1] was 19.1% (inactive); in assay [3] it was -12.6% (inactive); in assay [7], 10.6% (inactive); in assay [8] it was 16.7% (inactive). In addition, the inhibition of aggregation in assay [2] is 1.1% (inactive). Further, the nuclei count was determined as 106% in assay [2] and 118% in assay [3]. In addition, the fluorescence slope in assay [4] was -0.412 (inactive). Further, in assay [5], the NADPH fluorescence slope was -0.000104 (inactive). Also, the slope in assay [6] is 0.00671 (inactive).

As for `O=C(c1ccc2c(c1)OCO2)N1CCCN(C(=O)c2ccc3c(c2)OCO3)CC1`, the cell count in assay [1] was 522. Further, the inhibition in assay [1] is 5% (inactive); in assay [3], -123% (inactive); in assay [7] it was 15.7% (inactive); in assay [8], 28.5% (inactive). Moreover, the inhibition of aggregation in assay [2] is -1.1% (inactive). Also, the values for the nuclei count in assay [2] and in assay [3] were 103% and 106%, respectively. Moreover, in assay [4], the fluorescence slope was -0.417 (inactive). The NADPH fluorescence slope in assay [5] is -0.0001 (inactive). The slope in assay [6] was 0.0056 (inactive).

In the case of `CCC1CCCCN1C(=O)CSc1nnc(-c2ccco2)o1` (stereo not drawn), in assay [1], the cell count was found to be 368. Moreover, the inhibition was 4.2% (inactive) in assay [1], -80.6% (inactive) in assay [3], -35.7% (inactive) in assay [7] and -88.3% (inactive) in assay [8]. Also, the inhibition of aggregation in assay [2] is -17.6% (inactive). For the same compound, the nuclei count in assay [2] worked out at 100%; in assay [3] it was 104%. Moreover, the fluorescence slope in assay [4] is -0.487 (inactive). In assay [5], the NADPH fluorescence slope was -7.3e-05 (inactive). In assay [6], the slope was 0.00444 (inactive).

With `C=CCSc1nnc(NC(=O)c2ccc(S(=O)(=O)NCC3CCCO3)cc2)s1` (stereo not drawn), the cell count in assay [1] was 245. For the same compound, the inhibition in assay [1] is 5.1% (inactive); in assay [3], -146% (inactive); in assay [7], 4.11% (inactive); in assay [8], 11% (inactive). In addition, the inhibition of aggregation in assay [2] was -8.6% (inactive). The nuclei count amounted to 88.4% in assay [2] and 114% in assay [3]. Moreover, the fluorescence slope in assay [4] was -0.496 (inactive). In addition, the NADPH fluorescence slope in assay [5] was -4.8e-05 (inactive). Also, the slope in assay [6] was 0.00603 (inactive).

Turning to `Cc1nc2sc(C(c3ccc(Br)cc3)N3CC(C)OC(C)C3)c(O)n2n1` (stereo not drawn), the cell count in assay [1] was 260. Also, the inhibition in assay [1] is -5.4% (inactive); in assay [3] it was -6.9% (inactive); in assay [7], 4.21% (inactive); in assay [8], 17.4% (inactive). For the same compound, in assay [2], the inhibition of aggregation is -0.8% (inactive). Besides, the nuclei count in assay [2] is 106%; in assay [3], 114%. The fluorescence slope in assay [4] is -0.437 (inactive). The NADPH fluorescence slope in assay [5] is -6.3e-05 (inactive). Also, the slope in assay [6] is 0.00564 (inactive).

In the case of `Cc1coc2cc3oc(=O)c4c(c3cc12)CCC4`, the cell count in assay [1] stood at 714. Besides, the inhibition is 6.7% (inactive) in assay [1], -48.2% (inactive) in assay [3], -1.57% (inactive) in assay [7] and -5.8% (inactive) in assay [8]. Besides, in assay [2], the inhibition of aggregation is -13.1% (inactive). The values for the nuclei count in assay [2] and in assay [3] were 59.7% and 135%, respectively. Besides, in assay [4], the fluorescence slope was -0.566 (inactive). In addition, the NADPH fluorescence slope in assay [5] is -1.8e-05 (inactive). In assay [6], the slope is 0.00717 (inactive).

In the case of `Cc1cccc(OCC(=O)N(Cc2cccs2)C2CCS(=O)(=O)C2)c1C` (stereo not drawn), in assay [1], the cell count is 220. Moreover, the inhibition was 2.4% (inactive) in assay [1], -142% (inactive) in assay [3], 13.8% (inactive) in assay [7] and 16.1% (inactive) in assay [8]. Besides, in assay [2], the inhibition of aggregation was 0.4% (inactive). In addition, the nuclei count turned out to be 88.1% in assay [2] and 112% in assay [3]. The fluorescence slope in assay [4] is -0.639 (inactive). In addition, the NADPH fluorescence slope in assay [5] is -3.9e-05 (inactive). The slope in assay [6] was 0.00768 (inactive).

The record behind these values is PubChem BioAssay.
